According to PubChem BioAssay (NCI):
This is part of a sample that, as a whole, favours compounds with a hit. Of some 83,000 tested, about 20% had one in any assay.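 A percent growth of 40 corresponds to 60% growth inhibition; 0 means no net growth; -100 means all cells died. Active threshold: below 10.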 Calls of active or inactive are those of the source.

Tests used:
Experiment in all cases: NCI-60 one-dose screen, 48 h (100 = growth as untreated, 0 = no growth, -100 = all killed)
SK-MEL-2 melanoma = details: 10 µM unless noted
EKVX NSCLC = details: 10 µM
SN12C renal = details: 10 µM unless noted
UO-31 renal = details: 10 µM unless noted
TK-10 renal = details: 10 µM unless noted
CAKI-1 renal = details: 10 µM unless noted
A498 renal = details: 10 µM unless noted
CCRF-CEM leukemia = details: 10 µM
MOLT-4 leukemia = details: 10 µM unless noted
ACHN renal = details: 10 µM unless noted

Measured: growth

O=C(Nc1cccc(Cn2c(=O)[nH]c3ccc(Oc4ncccn4)cc3c2=O)c1)c1ccc(Cl)cc1
inactive: SK-MEL-2 melanoma 59.5% | EKVX NSCLC 52.3% | SN12C renal 63.5% | UO-31 renal 47.7% | TK-10 renal 58.5% | CAKI-1 renal 60.9% | A498 renal 53.4% | CCRF-CEM leukemia 47% | MOLT-4 leukemia 22.5%

CCc1c(C)c2ccc(OCC(=O)N=Nc3c(O)[nH]c4ccccc34)c(C)c2oc1=O
active: SN12C renal -43% | MOLT-4 leukemia 8.66%
inactive: SK-MEL-2 melanoma 32.9% | EKVX NSCLC 88.9% | UO-31 renal 64.8% | TK-10 renal 61.3% | A498 renal 56.9% | CCRF-CEM leukemia 10.3%

O=C(NCCCl)Nc1nccnc1OCc1ccc(F)cc1
inactive: SK-MEL-2 melanoma 100% | EKVX NSCLC 97.5% | SN12C renal 94.1% | UO-31 renal 86.8% | TK-10 renal 138% | CAKI-1 renal 89.6% | A498 renal 105% | CCRF-CEM leukemia 96% | MOLT-4 leukemia 91.9%

O=C(/C=C/c1c[nH]c2ccccc12)c1cc2ccccc2o1
inactive: SK-MEL-2 melanoma 105% | EKVX NSCLC 84.4% | SN12C renal 101% | UO-31 renal 60.2% | TK-10 renal 140% | ACHN renal 103% | CCRF-CEM leukemia 36.3% | MOLT-4 leukemia 75.3%

O=C(/C=C/c1ccc(Br)cc1)c1ccccc1
inactive: SK-MEL-2 melanoma 103% | EKVX NSCLC 109% | SN12C renal 91.6% | UO-31 renal 80.3% | TK-10 renal 64% | CAKI-1 renal 101% | A498 renal 77.4% | CCRF-CEM leukemia 81.6% | MOLT-4 leukemia 92.3%

CCOC(=O)CNS(=O)(=O)CC(=O)c1ccccc1
inactive: SK-MEL-2 melanoma 128% | EKVX NSCLC 90.3% | SN12C renal 84.2% | UO-31 renal 86.6% | TK-10 renal 80.9% | CAKI-1 renal 93% | A498 renal 117% | CCRF-CEM leukemia 105% | MOLT-4 leukemia 109%

Nc1nc2c(c3ncncc13)C(c1cccc(C(F)(F)F)c1)Cc1ncncc1-2 (stereo not given)
inactive: SK-MEL-2 melanoma 48.2% | EKVX NSCLC 48% | SN12C renal 55.2% | UO-31 renal 51% | TK-10 renal 50.6% | CAKI-1 renal 34.5% | CCRF-CEM leukemia 13.5% | MOLT-4 leukemia 29.2%
active: A498 renal -6.07%

COc1ccc2cc(C(C)C(=O)Nc3ccc(S(=O)(=O)Nc4cc(C)on4)cc3)ccc2c1 (stereo not given)
inactive: SK-MEL-2 melanoma 117% | EKVX NSCLC 97.5% | SN12C renal 116% | UO-31 renal 90% | TK-10 renal 103% | ACHN renal 97.3% | MOLT-4 leukemia 106%

COc1cc(-c2nc(/C=C3/C(=O)Nc4ccccc43)c3ccccn23)cc(OC)c1OC
inactive: SK-MEL-2 melanoma 43.7% | EKVX NSCLC 102% | SN12C renal 79.3% | UO-31 renal 41.9% | TK-10 renal 120% | CAKI-1 renal 58.2% | A498 renal 111% | CCRF-CEM leukemia 72.7% | MOLT-4 leukemia 62.8%

CC(=O)CCS(=O)c1ccccc1 (stereo not given)
inactive: SK-MEL-2 melanoma 97.1% | EKVX NSCLC 106% | SN12C renal 98.6% | UO-31 renal 85.8% | TK-10 renal 89% | ACHN renal 112% | CCRF-CEM leukemia 101% | MOLT-4 leukemia 98.3%

COC(=O)c1ccc2[nH]c(O)c(C(=Nc3ccc(N(C)C(=O)CN4CCN(C)CC4)cc3)c3ccc(CCO)cc3)c2c1
inactive: SK-MEL-2 melanoma 34.9% | EKVX NSCLC 85.5% | SN12C renal 27.8% | UO-31 renal 72.2% | TK-10 renal 65.2% | CAKI-1 renal 33.1% | A498 renal 45.6% | CCRF-CEM leukemia 15.5% | MOLT-4 leukemia 21.4%

Cc1ccc(NCc2cn(-c3ccc(C(=O)O)cc3)nc2-c2ccc(C(=O)O)cc2)cc1
inactive: SK-MEL-2 melanoma 94.3% | EKVX NSCLC 106% | SN12C renal 108% | UO-31 renal 90.6% | TK-10 renal 99% | ACHN renal 108% | CCRF-CEM leukemia 104% | MOLT-4 leukemia 105%

CCCCCCNC(=O)Oc1ccc(/C(=C(/C)Cc2ccc(OC)cc2)c2ccc(OCCN3CCCCC3)cc2)cc1
inactive: SK-MEL-2 melanoma 101% | EKVX NSCLC 81.9% | SN12C renal 80.1% | UO-31 renal 58.5% | TK-10 renal 89.8% | ACHN renal 99.5% | CCRF-CEM leukemia 72% | MOLT-4 leukemia 69.3%

COC(=O)/C(Br)=C/c1c[nH]c2ccc(Br)cc12
inactive: SK-MEL-2 melanoma 88.7% | EKVX NSCLC 76.2% | SN12C renal 88.1% | UO-31 renal 46.7% | TK-10 renal 78.3% | CAKI-1 renal 69.1% | A498 renal 92.3% | CCRF-CEM leukemia 23.4% | MOLT-4 leukemia 52.8%

C[C@]12CC[C@H]3[C@@H](CC[C@H]4C[C@@H](O)CC[C@@]43C)[C@@H]1CC(=O)C2
inactive: SK-MEL-2 melanoma 103% | EKVX NSCLC 96.9% | SN12C renal 101% | UO-31 renal 84.1% | TK-10 renal 94.2% | ACHN renal 100% | MOLT-4 leukemia 85.7%

CSC1=Nc2c(c(C)c(-c3ccccc3)n2CCCCl)C2=NC(=O)CN12
inactive: SK-MEL-2 melanoma 75.4% | EKVX NSCLC 54.2% | SN12C renal 86.3% | UO-31 renal 57.2% | TK-10 renal 105% | ACHN renal 88.3% | CCRF-CEM leukemia 51.9% | MOLT-4 leukemia 50.6%

COc1ccc(C2C3(C#N)C(N)=NC(=C(C#N)C#N)C23C#N)cc1OC (stereo not given)
inactive: SK-MEL-2 melanoma 104% | EKVX NSCLC 94.6% | SN12C renal 109% | UO-31 renal 91% | TK-10 renal 114% | ACHN renal 106% | CCRF-CEM leukemia 92.3% | MOLT-4 leukemia 102%

CCOC(=O)C1CCCN1C(=O)C1(NC(C)=O)CCCC1 (stereo not given)
inactive: SK-MEL-2 melanoma 110% | EKVX NSCLC 100% | SN12C renal 118% | UO-31 renal 88.5% | TK-10 renal 107% | ACHN renal 117% | CCRF-CEM leukemia 97.4% | MOLT-4 leukemia 116%

C/C(=N\Nc1cccc(Cl)n1)c1ccccn1
active: EKVX NSCLC 5.56% | UO-31 renal -1.99% | A498 renal -1.3% | CCRF-CEM leukemia 6.2% | MOLT-4 leukemia 4.01%
inactive: SK-MEL-2 melanoma 21% | SN12C renal 13.6% | TK-10 renal 22.7% | CAKI-1 renal 12.7%

CC(=N\N=C(N)N)/C(=N/N=C(N)N)c1ccccc1
inactive: SK-MEL-2 melanoma 84.6% | EKVX NSCLC 68.6% | SN12C renal 107% | UO-31 renal 82.9% | TK-10 renal 91.1% | ACHN renal 106% | CCRF-CEM leukemia 32.2% | MOLT-4 leukemia 48.9%

Cc1ncc(C(=O)Nc2ccc(CN3CCN(C)CC3)c(C(F)(F)F)c2)cc1C#Cc1c(N)ncc2ccc(F)cc12
active: SK-MEL-2 melanoma 0.14% | EKVX NSCLC -7.75% | UO-31 renal 6.12% | TK-10 renal -89.2% | A498 renal -65.1% | CCRF-CEM leukemia -47.6% | MOLT-4 leukemia -57.9%
inactive: SN12C renal 19.1% | CAKI-1 renal 20.8%

O=C1/C(=C\c2cn(-c3nc(N4CCOCC4)nc(N4CCOCC4)n3)c3ccccc23)c2ccccc2N1c1c(Cl)cccc1Cl
inactive: SK-MEL-2 melanoma 74% | EKVX NSCLC 61% | SN12C renal 64.8% | UO-31 renal 24.6% | TK-10 renal 60% | ACHN renal 72.7% | CCRF-CEM leukemia 64.5% | MOLT-4 leukemia 60.5%

COc1ccc(NC(=O)/C=C(C)/C=C/C=C(C)/C=C/C2=C(C)CCCC2(C)C)cc1
inactive: SK-MEL-2 melanoma 61.6% | EKVX NSCLC 82.7% | SN12C renal 65.9% | UO-31 renal 53% | TK-10 renal 61.6% | CAKI-1 renal 66.6% | A498 renal 91.1% | CCRF-CEM leukemia 60.6% | MOLT-4 leukemia 76.1%

CCCNC(=O)Oc1ccc(/C(=C(/C)Cc2ccc(OC)cc2)c2ccc(OCCN3CCCCC3)cc2)cc1
inactive: SK-MEL-2 melanoma 99.5% | EKVX NSCLC 76.6% | SN12C renal 84.9% | UO-31 renal 60.8% | TK-10 renal 81.1% | ACHN renal 102% | CCRF-CEM leukemia 70.8% | MOLT-4 leukemia 70.9%

COCC(=O)NNc1[nH]c(-c2ccc(OC)cc2)cc1C#N
inactive: SK-MEL-2 melanoma 108% | EKVX NSCLC 112% | SN12C renal 112% | UO-31 renal 95.4% | TK-10 renal 92.7% | CAKI-1 renal 105% | A498 renal 116% | CCRF-CEM leukemia 55.9% | MOLT-4 leukemia 81.8%

c1ccc(-c2cn3ccnc3c(-c3ccc4ncn(C5CCCCC5)c4c3)n2)cc1
inactive: SK-MEL-2 melanoma 83.5% | EKVX NSCLC 75.8% | SN12C renal 71.2% | UO-31 renal 44.8% | TK-10 renal 97.7% | ACHN renal 64.1% | CCRF-CEM leukemia 18.7% | MOLT-4 leukemia 32.3%

COc1ccc(-c2nc(SCC(C)C)nc(Nc3ccc(C(=O)O)cc3)c2C#N)cc1
inactive: SK-MEL-2 melanoma 57.9% | EKVX NSCLC 90.7% | SN12C renal 102% | UO-31 renal 92.9% | TK-10 renal 88.5% | ACHN renal 89.5% | CCRF-CEM leukemia 89.2% | MOLT-4 leukemia 82.7%

CCOc1ccc2nc3ccc(Cl)cc3nc2c1
active: CCRF-CEM leukemia -0.816%
inactive: SK-MEL-2 melanoma 97.5% | EKVX NSCLC 75% | SN12C renal 100% | UO-31 renal 74.9% | TK-10 renal 95.1% | CAKI-1 renal 124% | A498 renal 83.3% | MOLT-4 leukemia 50.8%
